Values joined by “and” are separate entries in the source; they are usually repeats but may differ in a detail not shown here. Identical values can stand only once. About 37,000 (12%) of roughly 300,000 compounds were called active. Many of the other results were omitted from the sample, so actives are more common in it than they were. A number with no mark means an inactive call. Rule as the data show it: active = max response mostly above about 13% (no sharp cut-off); inactive = mostly below about 14%.
Test: Cycloheximide Counterscreen for Small Molecule Inhibitors of Shiga Toxin; also: read at 38.3 µM for the half of the compounds with a filed dose; 0% is about no effect
Settings: cell reporter, cycloheximide protein synthesis inhibition counterscreen; stronger effect = higher value

SMILES	max response
Cc1ccc(O)c(NC(=S)NC(=O)COc2ccc(Br)cc2)c1	-1.57%
CC(=O)c1c(C)[nH]c(C(=O)NCc2ccc(C)cc2)c1C	15.3%
COc1ccc(C)cc1N(CC(=O)N1CCCC1)S(=O)(=O)c1ccccc1	9.95%
Cc1ccc(O)c(NC(=O)COc2cc(C)ccc2C)c1	28.6% (active)
COc1cc(NC(=O)CCS(=O)(=O)c2ccc3c(c2)oc(=O)n3C)cc(OC)c1	-9.36%
c1ccc(CCN2CN=C(Nc3nc4ccccc4o3)NC2)cc1	13.2%
O=C(Nc1nnc(-c2ccc(F)cc2)s1)c1c(F)cccc1Cl	-1.16%
C=C(C)CNC(=S)/N=c1\scc(C)n1CC	10.1%
COc1ccc2c(c1OC)C(=O)OC2Nc1nc(-c2ccccc2)cs1 (stereo not given)	38.5% (active)
O=C(Nc1ccc(F)c([N+](=O)[O-])c1)C1CC(=O)N(Cc2ccccc2)C1 (stereo not given)	-3.3%
c1csc(-c2nnc(COc3ccc4c(c3)OCO4)o2)c1	43% (active)
Cc1cccc(NC(=O)C2CCN(S(=O)(=O)c3cccc4cccnc34)CC2)c1	-2.32%
O=C(NNC(=O)C1CCCC1)c1ccc(F)cc1	-5.73%
COc1ccc(C(=O)CC(=O)c2ccc(C)cc2)c(O)c1	20% (active)
Cn1cccc1-c1nc2ccccc2n1C	18% (active)
O=c1[nH]c(/C=C\c2cccc(C(F)(F)F)c2)nc(O)c1[N+](=O)[O-]	-0.44%
CCOC(=O)c1c(C)[nH]c(C(=O)NCc2ccccc2OC)c1C	17% (active)
O=C(c1ccco1)N1CCN=C1SCc1cccc(Cl)c1	-6.49%
C=CCOc1cccc(C2NC(=O)c3ccccc3O2)c1 (stereo not given)	11.8%
C#CC(C)(C)NC(=O)c1cnc(-c2ccccc2)nc1-c1ccccc1	1.23%
CNC(=O)c1nnc(Cc2ccc(Cl)cc2)o1	11.5%
CCOC(=O)c1[nH]c2c(c1-c1ccccc1)C(=O)CC(c1ccc(Cl)cc1)C2 (stereo not given)	5.07%
C=CC(COCc1ccccc1)N(Cc1ccccc1)S(=O)(=O)c1ccccc1Br (stereo not given)	-2.35% and 5.45%
CN(C)c1ccc(NC(=O)CN2C3CCCC2CC(NC(=O)c2ccccc2)C3)cc1 (stereo not given)	-6.36%

SMILES	max response
Cc1ccc(C(=O)N/C(=C\c2cn(C)c3ccccc23)C(=O)N2CCN(C)CC2)cc1	1.99%
O=C(NC(=O)N1CCOCC1)c1ccccc1	4.39%
COc1cc2ccccc2cc1C(=O)Nc1ccc(N2CCOCC2)cc1	8.83%
COC(=O)CSc1nc2c(c(C3CC=CCC3)c1C#N)CCC2 (stereo not given)	-1.01%
O=C(Cc1ccc(F)cc1)N/N=C/c1ccc2c(c1)OCO2	14.7%
CC(CCc1ccccc1)NC(=O)c1cnc(Cl)c(Cl)c1 (stereo not given)	-1.25%
Fc1ccccc1/C=C1\CCCC2=C1Nc1ncnn1C2c1ccccc1F (stereo not given)	-5.33%
Cc1cc(C)cc(NS(=O)(=O)Cc2ccccc2)c1	2.71%
CCOc1cccc(-c2nn3c(-c4ccccn4)nnc3s2)c1	22.6% (active)
CCCOc1ccc(Cn2ccnc2)cc1[N+](=O)[O-]	6.93%
C=CCOC(=O)C1=C[C@@H](c2ccccc2)C[C@@H](OCc2ccc(CO)cc2)O1	8.03%
O=C(CCCOc1ccccc1)NCc1ccco1	8.48%
COCCNC(=O)C(c1ccc(C)cc1)N(C(=O)CCC(=O)Nc1ccccn1)c1cccc(C)c1 (stereo not given)	-1.18%
O=C(Nc1ccc(F)cc1)C1CCN(C(=O)c2ccc([N+](=O)[O-])cc2)CC1	3.26%
COc1ccc(CCNC(=O)C(=O)NCC2OCCN2S(=O)(=O)c2ccc(F)cc2)cc1OC (stereo not given)	1.66%
CCc1c(C)nc2cc(C)[nH]n2c1=O	-1.78%
COCC(=O)Nc1c(C(=O)N2CCCC2)oc2ccccc12	9.66%
COc1ccc(S(=O)(=O)N2CCOCC2)cc1C(=O)NC1CCCCC1	-2.56%
Brc1c(CSc2nncc3ccccc23)nc2ccccn12	38.5% (active)
CCOC(=O)c1c(-c2ccccc2)oc2cc(Br)c(O)c(C=O)c12	5.72%
Cc1cccc(NC(=S)Nc2ccc(Br)cc2)c1	18.4%
COc1cccc(OC)c1C(=O)N1CCN(Cc2cccnc2)CC1	-3.44%
CCCN(CCC)c1nc2c(C)cccn2c(=O)c1/C=C1/SC(=S)N(Cc2ccco2)C1=O	3.29%
Cc1nn(Cc2ccccc2Cl)c(Cl)c1C(=O)OC(C(=O)NC(N)=O)C(C)C (stereo not given)	-4.81%

SMILES	max response
O=C(Nc1ccc(Cl)cc1)Nc1nnc(/C=C/c2ccccc2)s1	6.47%
COc1ccc(N(C(=O)c2cccnc2)S(=O)(=O)c2ccc(OC)c(OC)c2)cc1	1.15%
O=C(Nc1ccccc1Cl)c1ccc2nsnc2c1	30.7% (active)
CC(C)C(=O)Nc1cccc(C(=O)Nc2ccc3c(c2)OCO3)c1	58.7% (active)
COc1ccc(Cc2nnc(SC)[nH]c2=O)cc1	4.91%
Cc1ccc(C(=O)NCC(=O)OCc2nnc(-c3ccccc3)o2)cc1	23.8% (active)
CN(C)c1ccc(/C=N/Nc2cc(N3CCOCC3)nc(N3CCOCC3)n2)cc1	-1.93%
CCc1nn(CCCC(=O)NC(C)c2ccccc2)c(=O)c2cc3occc3n12 (stereo not given)	10.1%
COc1ccc(S(=O)(=O)NC(C)C(=O)NCc2ccncc2)cc1Cl (stereo not given)	-5.01%
N#CCC(=O)NC1CCC(CC2CCC(NC(=O)CC#N)CC2)CC1 (stereo not given)	-6.39%
CCOc1ccc(N(CC(=O)NCC2CCCO2)S(=O)(=O)c2ccc(C)cc2)cc1 (stereo not given)	0.744%
CCCC1OC23CCCCC2C(C#N)(C#N)C1(C#N)C(=N)O3 (stereo not given)	-1.48%
Cc1ccccc1N1CC(c2nc3ccccc3[nH]2)CC1=O (stereo not given)	-2.15%
CCS(=O)(=O)Nc1ccc(C2=NN(C(C)=O)C(c3cccs3)C2)cc1 (stereo not given)	16%
COc1ccc(-n2nc(C(=O)Nc3cc(OC)c(OC)c(OC)c3)c3ccccc3c2=O)c(OC)c1	7.65%
O=C(Nc1cccc(Cl)c1Cl)c1ccccc1NC(=O)C1CC=CCC1C(=O)O (stereo not given)	26.8% (active)
S=C(c1ccc(-c2ccccc2)o1)N1CCCCC1	38.1% (active)
Cc1ccc(NC(=O)CN2C(=O)NC(C)(c3ccc(Cl)cc3)C2=O)c(Br)c1 (stereo not given)	-5.49%
O=C1CSC(=S)N1/N=C/c1ccc(O)c([N+](=O)[O-])c1	2.96%
COC(=O)c1ccc(NC(=S)Nc2cccc(C)n2)cc1	10.2%
COc1ccc(NC(=O)CCC(=O)Nc2nnc(C3CCCCC3)s2)cc1	-3.75%
Cc1cccc2nc(CNc3ccc(F)cc3)cn12	33.7% (active)
COc1ccc(C(=O)C[n+]2ccc(C)cc2)cc1	0.721%
Cn1ncc2c(N3CCCCC3)nc(NCCCO)nc21	-5.17%

SMILES	max response
CC(C)N(C(=O)CSc1nc(COc2ccccc2)nc2ccccc12)C(C)C	9.79%
CC(C)(C)c1ccc(C(=O)NCCn2c(N)c(C#N)c3nc4ccccc4nc32)cc1	-4.74%
COc1ccccc1CN(C)c1nnnn1-c1ccccc1	-3.28%
CCCN(CCC)C(=O)C1c2ccccc2Oc2ccccc21	3.35%
O=C(c1cccs1)N1CCCC(c2nc(-c3ccc(F)cc3)no2)C1 (stereo not given)	26.6% (active)
CN(C)c1nc(N)nc(CSc2ccccn2)n1	21.5% (active)
C#CCNC(=O)C1=C[C@@H](c2ccccc2)[C@H](CCCO)[C@@H](OCC)O1	0.207%
O=C(Nc1ccccc1Cl)O/N=C(/c1ccccc1)c1ccccn1	-2.08%
CC(C)(C)NC(=O)c1ccc(Cn2cc(C(F)(F)F)ccc2=O)cc1	-2.26%
Cc1cccc(N2C(=O)CC(SC(N)=Nc3ccccc3)C2=O)c1 (stereo not given)	6.82%
O=C(Nc1cccc([N+](=O)[O-])c1)Nc1ccc(Cl)cn1	-1.76%
COc1cccc(C(=O)N2CCC(n3nccc3NC(=O)C3CCOC3)CC2)c1 (stereo not given)	2.44%
O=S(=O)(c1cccc(-c2cn3ccccc3n2)c1)N1CCCC1	13.9%
NNC(=O)c1cccc(COCC(F)(F)C(F)F)c1	9.81%
Cc1nc([N+](=O)[O-])cn1CC(=O)Nc1ccc2c(c1)OCO2	-2.41%
CC(=O)c1cccc(NC(=O)COc2ccc(S(=O)(=O)N3CCOCC3)cc2)c1	0.879%
O=C(CCl)NNc1nc(-c2ccccc2)c2cc(Cl)ccc2n1	-5.34%
CCC(=O)Nc1nnc(S(=O)(=O)N(CC(C)C)c2ccccc2)s1	10.1%
CC(C)Cc1cc(C(=O)NCCc2ccccc2)no1	53.1% (active)
CCC(O)C1CCN(Cc2cn(-c3ccc(OC)cc3)nc2-c2cccc(F)c2)CC1 (stereo not given)	10.6% (active)
COc1ccc(C)cc1-n1nnnc1SCc1nc2ccccc2c(=O)[nH]1	10.3%
CCOC(=O)c1ccc(NC(=O)Cc2cccs2)cc1	33% (active)
Cc1cc(Cl)c2oc(C(=O)NC(C)c3ccncn3)c(C)c2c1 (stereo not given)	6.71%

From PubChem BioAssay AID2314 (National Center for Advancing Translational Sciences (NCATS), 2010)
